Consider eleven compounds from PubChem BioAssay (NCATS).

Assay [1] in a line: MultiTox-Fluor Cytotoxicity Assay - LYMP1-001 - Dead Cells (AID 946).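 Note: 0% = DMSO and 100% = tetraoctylammonium bromide.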 The gist of the method:
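LYMP1-001 lymphoblastoid cells (2500/well) treated 16 h at 37 C. Dead-cell protease cleavage of bis-AAF-R110 read at Ex/Em 485/520. Normalized to DMSO and 15 uM tetraoctylammonium bromide; AC50 from Hill fits.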

A short description of assay [2]: MultiTox-Fluor Cytotoxicity Assay - LYMP1-002 - Live Cells (AID 955). Note: % is set by controls: 0 for no effect and ±100 for the full control effect. The gist of the method: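 Read-out is live-cell protease activity (cell-permeant GF-AFC substrate, fluorescence Ex/Em=405/510), where a decrease indicates acute toxicity. Human lymphoblastoid cells were treated 16 hours at 37 C in a concentration series, and AC50 values came from standard Hill modelling.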

The nature of assay [3]: MultiTox-Fluor Cytotoxicity Assay - LYMP1-003 - Dead Cells (AID 961).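 Note: 0% = DMSO and 100% = tetraoctylammonium bromide; nearly all actives have a fitted effect of over 70% in size.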 In short, it runs like this: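 LYMP1-003 human lymphoblastoid cells (2500/well) exposed to compound 16 h at 37 C in complete medium; dead-cell protease read with bis-AAF-R110 fluorescence (Ex/Em 485/520) after 60 min at room temperature. Normalized to DMSO and 15 uM tetraoctylammonium bromide; AC50 from Hill fit.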

Assay [4] in a line: MultiTox-Fluor Cytotoxicity Assay - LYMP1-003 - Live Cells (AID 962).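 Note: 0% = DMSO only and full loss = 92 µM tetraoctylammonium bromide; cytotoxic hits lower the live-cell protease signal.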 The gist of the method:
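qHTS, 1536-well; 2500 cells/well LYMP1-003; 5 hr 37 C settle; cpd 16 hr 37 C; MultiTox-Fluor reagent 60 min RT; live-cell protease fluor. 405/510; Hill-fit AC50; tetraoctylammonium bromide pos. ctrl.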

Assay [5] can be described thus: Cell Viability - LYMP1-003 - Assay at 40 hr (AID 964). Note: nearly all actives have a fitted effect of over 60% in size. Note: potency is the fitted concentration of half-maximal effect. In short, it runs like this: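 Cells were seeded at 2500 per well and incubated 5 hr at 37 C. Compounds were added across a concentration series and left 40 hr at 37 C. CellTiter-Glo was added for 30 min at room temperature before luminescence reading.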
Assay [6] is described as follows: Cell Viability - LYMP2-011 (AID 969).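 Note: 0% = DMSO only and full inhibition = 92 µM tetraoctylammonium bromide; nearly all actives have a fitted effect of over 60% in size.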 In short, it runs like this:
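2500 cells/well, 5 hr 37 C; compound added, 24 hr 37 C; CellTiter-Glo 30 min RT; luminescence. qHTS concentration-response, Hill-equation AC50. Tetraoctylammonium bromide positive control.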

Assay [7] is described as follows: Cell Viability - LYMP2-013 (AID 970).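 Note: series mostly up to about 92 µM; 0% = DMSO only and full inhibition = tetraoctylammonium bromide control; nearly all actives have a fitted effect of over 55% in size.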 The gist of the method:
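qHTS; 2500 lymphoblastoid cells/well; 5 hr 37 C settle; cpd 24 hr 37 C; CellTiter-Glo, 30 min RT; luminescence. AC50 = Hill fit.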

A short description of assay [8]: Cell Viability - LYMP2-017 (AID 972). Note: series mostly up to about 92 µM; % is set by controls: 0 for no effect and ±100 for the full control effect; nearly all actives have a fitted effect of over 55% in size. In short, it runs like this: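 2500 cells/well, 5 h 37 C; cpd 24 h 37 C in complete medium; CellTiter-Glo, 30 min RT; luminescence (ATP). AC50 via Hill fit, qHTS.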
A short description of assay [9]: Cell Viability - LYMP2-002 (AID 977).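 Note: series mostly up to about 92 µM; compound exposure lasted 24 h at 37 °C; plate controls were DMSO only for no effect and 92 µM tetraoctylammonium bromide for full effect.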 The gist of the method:
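Human lymphoblastoid LYMP2-002 cells, 2500 per well, exposed to compounds for 24 h at 37 C in complete medium; viability read as intracellular ATP by CellTiter-Glo luminescence, AC50 from Hill fits.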

Assay [10] in a line: Cell Viability - LYMP2-006 (AID 978). Note: series mostly up to about 92 µM; % is set by controls: 0 for no effect and ±100 for the full control effect; nearly all actives have a fitted effect of over 60% in size. The gist of the method: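 Human lymphoblastoid cells, 2500 per well, were preincubated 5 hr at 37 C, then exposed to compounds for 24 hr at 37 C in complete medium. Viability was read as intracellular ATP by CellTiter-Glo luminescence; AC50 from Hill-equation fits of qHTS concentration-response data.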
Assay [11] is described as follows: Cell Viability - LYMP2-007 (AID 979).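 Note: cells exposed to compound for 24 h before reading; 0% = DMSO only and the negative end = 92 µM tetraoctylammonium bromide; nearly all actives have a fitted effect of over 60% in size.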 In short, it runs like this:
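Luminescent ATP signal (CellTiter-Glo) serves as the viability read-out after 24 hr compound treatment of lymphoblastoid cells in complete medium at 37 C. Concentration-response data were fitted to the Hill equation to give AC50 values.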

Assay [12] in a line: Cell Viability - LYMP2-010 (AID 981). Note: % is set by controls: 0 for no effect and ±100 for the full control effect; nearly all actives have a fitted effect of over 55% in size. The gist of the method:
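Luminescent ATP signal (CellTiter-Glo) served as the viability read-out. Cells of the human lymphoblastoid line were treated with compound over a concentration range for 24 hours at 37 C, and AC50 values came from Hill-equation modeling.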

A short description of assay [13]: Cell Viability - LYMP2-012 (AID 982).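 Note: cellular ATP by luciferase luminescence where a drop means cytotoxicity; cells exposed to compound for one day before reading; 0% = DMSO only and full loss = 92 µM tetraoctylammonium bromide; nearly all actives have a fitted effect of over 55% in size.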
Assay [14] in a line: Cell Viability - LYMP2-016 (AID 984). The gist of the method:
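Human lymphoblastoid cells (LYMP2-016), 2500/well in complete medium, preincubated 5 hr at 37 C, then compound-treated 24 hr at 37 C. Intracellular ATP read by CellTiter-Glo luminescence after 30 min at room temperature; AC50 from Hill-equation concentration-response fits.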

Assay [15] can be described thus: Cell Viability - LYMP2-018 (AID 985).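 Note: compound exposure lasted 24 hr at 37 °C; plate controls were DMSO only for no effect and tetraoctylammonium bromide at 92 µM for full effect; nearly all actives have a fitted effect of over 50% in size.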 In short, it runs like this:
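Luminescent ATP signal (CellTiter-Glo, read after 30 min at room temperature) reports viable cells after 24 hr compound treatment at 37 C. Concentration-response data were fitted to the standard Hill equation for AC50.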

The nature of assay [16]: Cell Viability - LYMP2-020 (AID 986). The gist of the method:
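Luminescent ATP signal (CellTiter-Glo, 30 min at room temperature) is the read-out after 24 h compound treatment of lymphoblastoid cells at 37 C. AC50 values come from Hill-equation fits across concentrations.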

Assay [17] is described as follows: Cell Viability - LYMP2-022 (AID 987). The gist of the method:
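qHTS: human lymphoblastoid cells 2500/well; 5 hr 37 C; cpd added; 24 hr 37 C; CellTiter-Glo, 30 min RT; luminescence. AC50 via Hill fit; tetraoctylammonium bromide positive ctrl.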

The nature of assay [18]: Cell Viability - LYMP2-024 (AID 988). The gist of the method: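 Steps: seed 2500 cells/well, 5 hr 37 C; add compound, 24 hr 37 C; add CellTiter-Glo, 30 min room temperature; read luminescence. AC50 derived by Hill modelling of concentration-dependent ATP loss.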
Assay [19] can be described thus: qHTS assay for small molecule agonists of the antioxidant response element (ARE) signaling pathway measured by Nrf2-dependant transcriptional activity - cell viability counter screen (AID 720653; active = well fitted curve in the direction sought with a large enough effect in the repeat runs; an effect the other way counts as inactive or inconclusive; note: % is set by controls: 0 for no effect and ±100 for the full control effect). The following applies: ARE-bla HepG2 viability, CellTiter-Glo ATP luminescence, 16 h; max response: active compounds read low. The gist of the method: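 ARE-bla HepG2 cells treated with compounds for 16 h at 37C; this counter screen measures viability as intracellular ATP by CellTiter-Glo luminescence after 30 min at room temperature.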

Assay [20] in a line: qHTS assay for cell viability of HEK293 cells (AID 743288). For max response: % is set by controls: 0 for no effect and ±100 for the full control effect. Note: nearly all actives have a fitted effect of over 50% in size. Note: potency is the fitted concentration of half-maximal effect. As to conditions: ATP luminescence (CellTiter-Glo), 18 h; max response: active compounds read low. The gist of the method:
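Parental HEK293 cells were seeded at 2,000 cells/well, rested at least 5 h at 37 C, then exposed to compounds in DMSO for 18 h at 37 C. Viability was read as ATP-dependent luciferase luminescence after 30 min at room temperature.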
In general terms: qHTS replaces the single test concentration by a dilution series.

Several values for one entry are separate records, joined by “and”; a condition that tells them apart may be missing. Equal entries are not always repeated. Values without a mark were called inactive. Records with an inconclusive call do not appear. Activity calls are given as the source filed them. Unless noted, calls come from the whole dose curve; as a rule, active = well fitted curve in the direction sought with a large enough effect; inconclusive = small, poorly fitted or top-dose-only effect, or another doubt; inactive = no such curve, though single readings can be large; an effect the other way counts as inactive or inconclusive.

Turning to `CCO`, the Potency entry in assay [1], in assay [2], in assay [3], in assay [4], in assay [5] and in assay [6] was “inactive” each time. The Potency result in assay [7], in [8], in assay [9], in assay [10], in assay [11] and in [12] was “inactive” each time. Further, the Potency entry in assay [13], in assay [14], in [15], in [16], in assay [17] and in assay [18] was “inactive” in each case. Further, the max response in [19] was 7%; in assay [20] it was 8.81%.

Turning to `Cc1ccc(N)c([N+](=O)[O-])c1`, the Potency entry in [1], in assay [2], in [3], in [4], in [5] and in assay [6] was “inactive” each time. Further, the Potency result in assay [7], in assay [8], in [9], in [10], in assay [11] and in assay [12] was “inactive” throughout. Besides, the Potency result in [13], in [14], in assay [15], in [16], in [17] and in assay [18] was “inactive” each time. Further, the max response was -14.8% and -1.11% in assay [19]; -10.6% and -7.86% in assay [20].

With `COc1ccc2nc(N)sc2c1`, the Potency entry in assay [1], in [2], in assay [3], in assay [4], in assay [5] and in assay [6] was “inactive” each time. Also, the Potency result in assay [7], in assay [8], in assay [9], in assay [10], in assay [11] and in [12] was “inactive” in each case. The Potency result in assay [13], in assay [14], in [15], in assay [16], in assay [17] and in assay [18] was “inactive” throughout. Besides, the max response is -11.5% and -7.03% in [19]; 3.97% and -4.38% in assay [20].

In the case of `CC1=CC(C)(C)Nc2ccccc21`, the Potency result in assay [1], in assay [2], in assay [3], in assay [4], in assay [5] and in assay [6] was “inactive” each time. Moreover, the Potency result in assay [7], in [8], in assay [9], in assay [10], in assay [11] and in [12] was “inactive” each time. In addition, the Potency result in assay [13], in assay [14], in assay [15], in assay [16], in assay [17] and in assay [18] was “inactive” throughout. The max response in assay [19] was 0.655% and 4.88%; in assay [20] it was -4.28% and -1.89%.

In the case of `CN(C)CCCCCCN(C)C`, the Potency result in assay [1], in assay [2], in assay [3], in assay [4], in assay [5] and in [6] was “inactive” throughout. For the same compound, the Potency result in assay [7], in assay [8], in assay [9], in assay [10], in assay [11] and in assay [12] was “inactive” throughout. The Potency result in assay [13], in assay [14], in [15], in [16], in assay [17] and in assay [18] was “inactive” in each case. The values for the max response in assay [19] and in assay [20] were 1.08% and -4.75%, respectively.

Consider `c1ccc2c(c1)[nH]c1ccccc12`, for which the Potency entry in assay [1], in [2], in assay [3], in assay [4], in [5] and in [6] was “inactive” in each case. The Potency result in assay [7], in [8], in assay [9], in assay [10], in [11] and in assay [12] was “inactive” throughout. The Potency entry in assay [13], in assay [14], in assay [15], in assay [16], in assay [17] and in assay [18] was “inactive” each time. Moreover, the max response in [19] was -11% and -21.8%; in assay [20], -7.42% and -16.3%.

Consider `S=C1NC=NC2N=CNC12` (centres undefined), for which the Potency entry in assay [1], in [2], in assay [3], in [4], in assay [6] and in [7] was “inactive” each time. Also, the Potency result in assay [8], in assay [9], in assay [10], in [11], in [12] and in assay [13] was “inactive” throughout. Also, the Potency result in assay [14], in [15], in assay [16], in assay [17] and in [18] was “inactive” each time. Also, the Potency in assay [5] was 1580 nM (active); in assay [20], 2240 nM (active).

Turning to `CC(C)=CCCC(C)CCO` (centres undefined), the Potency result in assay [1], in assay [2], in assay [3], in assay [4], in [5] and in assay [6] was “inactive” throughout. Besides, the Potency result in assay [7], in [8], in assay [9], in assay [10], in assay [11] and in assay [12] was “inactive” in each case. Moreover, the Potency entry in assay [13], in assay [14], in [15], in assay [16], in assay [17] and in assay [18] was “inactive” throughout. Further, the max response in [19] is -2.24% and -1.77%; in [20], 0.805% and -8.34%.

With `CCCCCCCCCCCCCCC1CO1` (centres undefined), the Potency result in assay [1], in assay [2], in assay [3], in assay [4], in assay [5] and in [6] was “inactive” in each case. The Potency result in assay [7], in assay [8], in assay [9], in [10], in assay [11] and in [12] was “inactive” throughout. In addition, the Potency result in assay [13], in assay [14], in assay [15], in assay [16], in assay [17] and in [18] was “inactive” throughout. Besides, the max response is -2.08% and 0.668% in assay [19]; -3.91% and -17.2% in assay [20].

Regarding `CCCCOCCO`, the Potency entry in [1], in [2], in assay [3], in [4], in assay [5] and in [6] was “inactive” in each case. Moreover, the Potency entry in [7], in [8], in assay [9], in [10], in assay [11] and in [12] was “inactive” in each case. In addition, the Potency entry in [13], in assay [14], in assay [15], in assay [16], in [17] and in [18] was “inactive” throughout. In addition, the max response in assay [19] was 4.17% and -5.63% and -2.53%; in assay [20] it was 4.48% and -11.2% and -7.95%.

As for `COc1c2ccoc2cc2oc(=O)ccc12`, the Potency entry in assay [1], in assay [2], in assay [3], in assay [4], in [5] and in assay [6] was “inactive” throughout. Besides, the Potency entry in assay [7], in [8], in [9], in [10], in assay [11] and in assay [12] was “inactive” throughout. In addition, the Potency entry in assay [13], in [14], in assay [15], in assay [16], in assay [17] and in assay [18] was “inactive” each time. For the same compound, the max response in [19] was 3.31%; in assay [20], -2.26%.
